Laboratory results reported in PubChem BioAssay (NCATS).
Records with an inconclusive call do not appear. Active and inactive are the calls of the source. Calls follow the shape of the dose curve; as a rule, active = well fitted inhibition curve with a large enough effect; inconclusive = small, poorly fitted or top-dose-only effect; inactive = no such curve, though single readings can be large or run the other way.

Experiment: P-glycoprotein substrates identified in KB-3-1 adenocarcinoma cell line, qHTS therapeutic library screen (AID 1346986); also: nearly all actives have a fitted effect of over 60% in size
Settings: KB-3-1 parental cells viability, CellTiter-Glo, 72 h; series mostly up to 44.5 µM; activity change, negative = cytotoxicity: at the top concentration
Method in brief: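 KB-3-1 parental cells and P-gp-overexpressing KB-8-5-11 (colchicine omitted during assay) plated at 500 cells/well, dosed in dose-response, incubated 72 h at 37 degree C. CellTiter-Glo luminescence read; KB-8-5-11 also tested with tariquidar.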

Row | Compound | outcome
1 | CC1CC(=O)C2=C(O1)OC1(C)CCC3C(C)(C)C=CC(=O)C3(C)C1C2 (centres undefined) | inactive
2 | O=C(O[C@@H]1O[C@H](CO)[C@@H](O)[C@H](O)[C@H]1O)c1c(O)cc(O)cc1/C=C/c1ccccc1 | inactive [at 17.4 µM]
3 | C=C1CCC2C(C)(COC3OC(COC(=O)CC(=O)O)C(O)C(O)C3O)CCCC2(C)C1CCC1=CCOC1=O (centres undefined) | inactive [at 17.4 µM]
4 | CC1=C2C3OC(=O)C(C)C3(O)CCC2(C)CCC1=O (centres undefined) | inactive
5 | Cc1ncc([N+](=O)[O-])n1CC(O)CN1CCOCC1 (centres undefined) | inactive
6 | COc1ccc(/C=C/C(=O)O[C@H]2[C@@H]3C=CO[C@@H](O[C@@H]4O[C@H](CO)[C@@H](O)[C@H](O)[C@H]4O)[C@@H]3[C@@]3(CO)O[C@@H]23)cc1O | inactive [at 17.4 µM]
7 | C[C@@H]1CC[C@H]2C(C)(C)[C@H](O)[C@H](O)C[C@]2(C)[C@@]12Cc1c(O)cc3c(c1O2)CNC3=O | inactive
8 | C[C@@H]1O[C@@H](O[C@@H]2[C@@H](O)[C@H](O[C@@H]3[C@@H](O)[C@@H](O)[C@H](O[C@H]4[C@H](OC(=O)[C@]56CCC(C)(C)C[C@H]5C5=CCC7[C@@]8(C)C[C@H](O)[C@H](O[C@@H]9O[C@@H](C)[C@H](O)[C@@H](O)[C@H]9O)[C@@](C)(CO)C8CC[C@@]7(C)[C@]5(C)C[C@H]6O)O[C@H](C)[C@H](O)[C@@H]4O)O[C@H]3C)OC[C@H]2O)[C@H](O)[C@H](O)[C@H]1O (some centres undefined) | inactive [at 9.29 µM]
9 | CC(C)=CCCC1(C)Oc2cc3c(c4c2C2C(O4)C(C)(O)CCC21)CN(C(CCC(=O)O)C(=O)O)C3=O (centres undefined) | inactive [at 17.4 µM]
